Screening data: PubChem BioAssay, National Center for Advancing Translational Sciences (NCATS)
Rab9 prom act: qHTS Assay for Rab9 Promoter Activators; Huh7 Rab9 promoter-luciferase reporter, luminescence, 24 h; AID 485297, 2010; Potency, µM (top dose mostly 9.22 µM), for inactives: at the highest dose activation, negative = inhibition, actives largely listed as activators; 320,000 tested, 2.8% active; note: % of control where 0% means no effect; nearly all actives have a fitted effect of over 60% in size
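Luminescence read-out: Huh7 cells stably expressing Rab9-luciferase, treated 24 h with compound at 37 °C, then lysed with luciferase reagent for 10 min at ambient before reading.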
NPC1 prom act: qHTS Assay for NPC1 Promoter Activators | Huh7 NPC1 promoter luciferase reporter, 24 h | Potency, µM (doses to about 9.22 µM), inactives show at the top dose activation, most hits filed as activators | 320,000 tested, 2.4% active | AID 485313, 2010; note: % of control where 0% means no effect; nearly all actives have a fitted effect of over 60% in size
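Quantitative HTS used a cell-based reporter: Huh7 cells stably bearing the NPC1 promoter upstream of luciferase were treated with compounds for 24 h, and promoter activation was read as luminescence.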
Luc counter: Counterscreen for Luciferase (Kinase-Glo TM) Inhibition | Luciferin 4-monooxygenase (Photuris pensylvanica), Q27757 | Potency, µM (highest dose often 38.3 µM), for the others: at the top dose activity change, negative = inhibition, actives largely listed as inhibitors | Kinase-Glo luciferase, ATP luminescence, 8 min | 200,000 tested, 0.28% active | AID 1379, 2008; note: % is set by controls: 0 for no effect and ±100 for the full control effect; nearly all actives have a fitted effect of over 60% in size
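Compounds were added to a substrate mix at pH 7.2 (50 mM imidazole, 10 uM ATP, within the enzyme's linear range), followed by Kinase-Glo detection reagent; luminescence was measured after 8 minutes at ambient temperature.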
ELG1 genotox: qHTS screen for small molecules that induce genotoxicity in human embryonic kidney (HEK293T) cells expressing luciferase-tagged ELG1; HEK293T ELG1-luciferase reporter, luminescence, 16 h; Potency, µM (highest dose often 46 µM), for the others: top-dose activity change, positive = activation, actives largely listed as activators; 330,000 tested, 1.3% active; AID 504466, 2011; note: % of control where 0% means no effect; nearly all actives have a fitted effect of over 60% in size
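HEK293T cells expressing luciferase-tagged ELG1 were exposed to compound or DMSO vehicle for 16 hr at 37 °C and 5% CO2. Luciferase activity was then measured with ONE-Glo after 30 min at room temperature.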
FLuc modulator: qHTS profiling assay for firefly luciferase inhibitor/activator using purifed enzyme and Km concentrations of substrates (counterscreen for miR-21 project) | AID 588342, 2011 | Potency, µM (doses to about 57.5 µM), for inactives: at the top dose activity change, negative = inhibition, usual class: inhibitors | 360,000 tested, 6.9% active | purified FLuc, Km substrates, luminescence inhibition;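 note: plate controls were vehicle for no effect and reference inhibitor for full effect; nearly all actives have a fitted effect of over 55% in size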
Target sequence (P08659 whole entry, looked up): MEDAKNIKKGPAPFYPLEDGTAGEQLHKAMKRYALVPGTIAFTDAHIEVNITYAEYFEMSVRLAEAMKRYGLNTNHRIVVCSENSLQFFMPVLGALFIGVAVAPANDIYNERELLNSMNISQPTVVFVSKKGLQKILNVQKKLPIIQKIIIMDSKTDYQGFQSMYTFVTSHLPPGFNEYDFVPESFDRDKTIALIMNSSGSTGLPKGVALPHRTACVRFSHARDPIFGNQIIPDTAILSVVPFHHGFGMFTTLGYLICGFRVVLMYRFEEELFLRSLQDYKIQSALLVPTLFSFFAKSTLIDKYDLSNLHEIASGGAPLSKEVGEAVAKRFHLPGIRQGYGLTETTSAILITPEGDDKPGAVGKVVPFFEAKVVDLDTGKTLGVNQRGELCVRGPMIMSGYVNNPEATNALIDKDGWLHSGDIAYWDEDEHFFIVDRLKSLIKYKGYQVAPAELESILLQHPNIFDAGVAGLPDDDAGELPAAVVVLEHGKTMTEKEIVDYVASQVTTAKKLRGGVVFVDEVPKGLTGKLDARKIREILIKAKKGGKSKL
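Biochemical qHTS of compounds, final roughly 60 µM downward over six points, against 10 nM purified firefly luciferase using Km concentrations of substrates (10 uM D-luciferin, 10 uM ATP) in Tris acetate pH 7.5 buffer; luminescence output.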
SMN2 splice up: qHTS Assay for Enhancers of SMN2 Splice Variant Expression. 210,000 tested, 2.8% active. HEK293 SMN2-luciferase splicing reporter, luminescence, 30-36 h. Potency, µM (highest dose often 46.1 µM), for the others: top-dose activity change, positive = activation, actives largely listed as activators; note: % of control where 0% means no effect; nearly all actives have a fitted effect of over 55% in size
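HEK293 cells carry an SMN2 minigene-luciferase reporter in which exon 7 inclusion puts luciferase in frame. Cells were seeded at 2000 cells/well, attached for 10-12 hours, then exposed to compounds for 30-36 hours at 37C before ONE-Glo luminescence.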
Active calls of the source: *; ? = inconclusive; . = no result shown; [ ] = another dose, or the depositor's remark. An excerpt weighted towards active compounds, which were near 7.5% of everything screened. Calls come from the whole dose curve; as a rule, active = well fitted curve in the direction sought with a large enough effect; inconclusive = small, poorly fitted or top-dose-only effect, or another doubt; inactive = no such curve, though single readings can be large; an effect the other way counts as inactive or inconclusive. Potency is the fitted concentration of half-maximal effect.

SMILES	Rab9 prom act	NPC1 prom act	Luc counter	ELG1 genotox	FLuc modulator	SMN2 splice up
CC(C)NC(=O)c1ccc(Cn2c(=O)c3cccn3c3cccnc32)cc1	.	.	.	.	3%	.
CC(=O)NC(=S)Nc1sc2c(c1C(N)=O)CCC(C)C2 (centres undefined)	1.6µM*	2.8µM*	-1%	?	9.5µM*	.
COc1ccccc1C(=O)OCc1cc(=O)n2c(C)csc2n1	.	.	.	.	19µM*	.
COc1ccc(N2CCN(C(=O)C3CCN(S(=O)(=O)c4cn(C)cn4)CC3)CC2)cc1	.	.	.	.	-1%	.
N/C(=N\OC(=O)c1ccc(Cl)cc1Cl)c1ccc(Cl)cc1	1.6µM*	1.4µM*	-7%	?	0.54µM*	22%
NC(=O)[C@H]1CC2(CC(c3cccc(NC(=O)COc4ccc(Cl)cc4)c3)=NO2)CN1C(=O)c1ccccc1C(=O)c1ccccc1 (some centres undefined)	-4%	-3%	.	-11%	?	.
Cc1cccc(C(=O)NCC(=O)OCC(=O)c2cc(C)n(CC3CCCO3)c2C)c1 (centres undefined)	22%	15%	-6%	?	21µM*	8%
COc1ccccc1-c1nnc(NC(C)=O)s1	?	?	-7%	?	6.7µM*	25µM*
COc1cccc(C2=CC(c3ccccc3F)n3c(nc4ccccc43)N2)c1 (centres undefined)	.	.	.	.	12µM*	.
Cc1c(Nc2nc(-c3cccc([N+](=O)[O-])c3)cs2)c(=O)n(-c2ccccc2)n1C	-12%	1%	-1%	1%	-4%	.
O=C(Nc1ccc(F)cc1F)c1csc(-c2ccncc2)n1	11%	15%	4%	9%	?	9%
C/C(=N/NC(=O)c1ccc2c(c1)OCO2)c1cccc(NC(=O)C(C)(C)C)c1	3%	-7%	4%	5%	17µM*	19%
CS(=O)(=O)N1CCC2(CCN(C(=O)Nc3cccc(F)c3)CC2)CC1	.	.	-1%	.	.	-6%
O=S(=O)(NCc1cccnc1)c1ccccc1	-5%	-2%	-5%	-3%	-1%	-4%
O=C(Nc1cccc(Cl)c1)C1CCCN(C2=NS(=O)(=O)c3ccccc32)C1 (centres undefined)	-3%	-5%	.	2%	2%	.
Cn1c(=N)n(CC(=O)O)c2ccccc21	-2%	-3%	-2%	0%	0%	18%
O=C(N/N=C/c1ccc([N+](=O)[O-])cc1)c1[nH]ncc1Br	1µM*	2µM*	?	?	?	11µM*
COc1ccccc1-c1cnn2c(NC3CCCC3)cc(C)nc12	2.8µM*	?	.	?	1.9µM*	.
O=C(Cc1ccc(-c2ccccc2)cc1)OCC(=O)N1CCCC1=O	17%	-1%	2%	0%	21µM*	1%
Cc1cccc(NS(=O)(=O)c2nnc(NC(=O)CC(C)C)s2)c1	0%	0%	.	-2%	1%	.
Cc1occc1C(=O)Nc1sc2c(c1C(N)=O)CCC(C(C)(C)C)C2 (centres undefined)	17%	4%	15%	14%	?	-9%
O=[N+]([O-])c1ccc(-c2nc(-c3ccncc3)no2)cc1	?	?	.	12%	?	.
CCN(CC)S(=O)(=O)c1ccc(NC(=O)[C@H](CSCc2ccccc2)N2Cc3ccccc3C2=O)cc1	.	.	.	.	5%	4.5µM*
CCOc1ccc(-c2nnc(N)o2)cc1	7%	9%	-1%	12%	?	-15%
COC(=O)[C@@H]1C[C@@]2(O)[C@@H](O)[C@@H](O)[C@@H](O)C[C@H]2N1Cc1ccc(C(C)(C)C)cc1	.	.	-3%	.	.	-19%
SMILES	Rab9 prom act	NPC1 prom act	Luc counter	ELG1 genotox	FLuc modulator	SMN2 splice up
O=C(NN1C(=O)/C(=C/C=C/c2ccco2)SC1=S)c1ccccc1O	-3%	2%	.	2%	19µM*	.
N/C(=N\OC(=O)CCC1CCCC1)c1ccccn1	23%	25%	-24%	?	0.48µM*	?
Cc1ccc(NC(=O)c2c(C)oc3ccc(O)c(CN4CCCCCC4)c23)cc1	.	.	.	.	-3%	-7%
C=CCn1c(COc2ccc3c(c2)CCCC3)nnc1SCC(=O)Nc1cccc(SC)c1	8%	11%	-4%	-8%	13µM*	8%
CCOC(=O)c1c(-c2ccccc2Cl)csc1NC(=O)c1cc(S(=O)(=O)N2CCOCC2)ccc1C	-3%	-4%	-2%	-1%	4%	-24%
Cc1cccnc1Nc1nc(-c2ccccc2)cs1	3.5µM*	3.2µM*	.	2.6µM*	1.9µM*	.
COc1cccc(NC(=O)CSc2nc3ccccc3nc2N2CCOCC2)c1	7%	-4%	.	-5%	-15%	4µM*
O=C(NCCSCc1c(F)cccc1Cl)c1ccc(CN2CCOCC2)cc1	2.5µM*	12%	-3%	-1%	-10%	-17%
O=C(CCc1nc2ccccc2[nH]1)NCc1ccc2c(c1)OCO2	-1%	1%	-1%	1%	-1%	-5%
CCCN(C(=O)CCc1nc(-c2ccccc2F)no1)c1ccc(CC)cc1	.	.	.	.	-1%	-17%
COC(=O)c1ccc(/C=N/n2cnnc2)cc1	8%	3%	-1%	-1%	-1%	-9%
Cc1ccc2[nH]c3c(c2c1)CC/C(=C/c1ccccc1)C3=O	?	28%	-4%	?	4.8µM*	?
COc1cc(C2NC(=O)NC(C)=C2C(=O)OC2CCCC(C)C2)cc(Br)c1O (centres undefined)	-2%	-2%	.	3%	0%	.
CSc1ccccc1OCc1cc(C(=O)NC(C)CCn2cccn2)no1 (centres undefined)	1%	-3%	.	-3%	?	.
COc1ccc(-c2[nH]c(-c3cccc(OC)c3)nc2SCC(=O)Nc2ccc3c(c2)OCO3)cc1	.	.	.	.	-9%	1%
COc1cccc(/C=N/NC(=O)c2cc3c(OC)cccc3[nH]2)c1O	-36%	-27%	-2%	-2%	-19%	-109%
c1ccc(Sc2ncnc3c2oc2ccccc23)nc1	?	?	-3%	?	21µM*	46%
Cc1ccc(NC(=O)Nc2ccc3c(c2)nnn3C)cc1C	?	?	.	13%	-7%	.
Cc1ccc(-n2c(C)cc(/C=N/NC(=O)c3ccncc3)c2C)c(C)c1	8%	-5%	-2%	-4%	12µM*	-10%
COC(=O)c1cc2oc3ccccc3c2n1CC(=O)Nc1ccc(OC)c(OC)c1	.	.	.	.	-3%	9%
O=c1c(-c2ccc(F)cc2)coc2c3c(ccc12)OCCO3	1.3µM*	3.5µM*	-4%	2.6µM*	?	?
COc1ccc(C(=O)O/N=C(\N)c2ccccn2)c(OC)c1	0.5µM*	0.5µM*	.	1.5µM*	2.7µM*	.
COc1ccccc1NC(c1ccc(Cl)cc1)c1nnc(-c2cccc(F)c2)o1 (centres undefined)	.	.	.	.	?	-5%
